This is a sample that favours compounds with a hit; in the whole collection about 0.24% have one here.
NPYLR7 agonist = activates Aedes aegypti NPYLR7 receptor. HEK293T NPYLR7/Galpha15, GCaMP6s calcium fluorescence. activation, % at 10 µM. actives 0.15% (n = 270,000); in the data active = activation above about 40%
hcGAS inh = blocks human cGAS activity; inhibition, % at 12.5 µM; actives 0.081% (n = 290,000); recombinant h-cGAS, ATP depletion, Kinase-Glo luminescence; Q8N884
mcGAS inh = blocks mouse cGAS activity | Q8C6L5 | recombinant cGAS, Kinase-Glo ATP depletion luminescence | inhibition, % at 12.5 µM | actives 0.15% (n = 160,000) | AID 1259399
Target sequence (Q8C6L5 whole entry, looked up): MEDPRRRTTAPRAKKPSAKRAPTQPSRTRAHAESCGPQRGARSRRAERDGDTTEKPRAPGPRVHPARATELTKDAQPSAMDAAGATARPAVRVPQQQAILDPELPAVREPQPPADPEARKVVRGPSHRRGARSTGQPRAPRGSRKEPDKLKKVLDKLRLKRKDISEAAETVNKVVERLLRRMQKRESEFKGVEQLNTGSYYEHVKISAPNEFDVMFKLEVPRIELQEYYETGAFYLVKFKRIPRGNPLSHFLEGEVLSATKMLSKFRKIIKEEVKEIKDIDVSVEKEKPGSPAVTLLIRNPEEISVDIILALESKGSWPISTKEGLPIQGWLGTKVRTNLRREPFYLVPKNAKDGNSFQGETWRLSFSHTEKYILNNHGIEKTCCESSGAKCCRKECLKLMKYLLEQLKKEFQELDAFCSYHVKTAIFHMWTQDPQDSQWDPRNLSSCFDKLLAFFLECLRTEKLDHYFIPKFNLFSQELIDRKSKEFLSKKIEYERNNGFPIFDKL
A number is an active result; i = inactive; nt = no result given; ! = a repeat was not active. Cut-off read from the data, not from the text of the source, unless noted: active = inhibition above about 40%; inactive = the rest.

SMILES	NPYLR7 agonist	hcGAS inh	mcGAS inh
N#CC1C(=N)C(C#N)(C#N)C(c2cccs2)C2CSCC=C12 (centres undefined)	i	i	nt
CC(C)N1CCc2c(sc(NC(=O)C3CC3)c2-c2nc3ccccc3s2)C1	166	45	i
CC(C)c1ncc(C(=O)N2CCCC(CCc3ccccc3F)C2)cn1 (centres undefined)	nt	i	i
CCCc1ccc(S(=O)(=O)N2CCN(c3ncccn3)CC2)cc1	i	i	nt
Clc1ccc(N2CCN(Cc3cnn4cccnc34)CC2)nc1	i	i	nt
Cc1cccc(CN2CCN(c3cccc(Cl)c3)C(=O)C2C)c1 (centres undefined)	i	i	i
CCN(CC)c1ccc2c(-c3ccccc3C(=O)O)c3ccc(=[N+](CC)CC)cc-3oc2c1	44.3	i	i
C#CCNC(=O)C(C)SC(C)c1ccc(F)cc1 (centres undefined)	i	i	i
CNc1ccc(-c2ccc(OC)nc2)cn1	i	i	nt
CC(=O)Nc1ccc2c3c(cccc13)C(=O)N(c1ccccc1)C2=O	i	i	i
O=C(CCNS(=O)(=O)c1cccs1)N1CCN(C(=O)c2ccco2)CC1	i	i	nt
COc1cc(C=C(C#N)S(=O)(=O)c2cc(Cl)ccc2Cl)cc(Br)c1O	66	i	nt
COc1cccc2c1C(=O)c1c(O)c3c(c(O)c1C2=O)C[C@@](O)(C(C)=O)C[C@@H]3O[C@H]1C[C@H](N)[C@H](O)[C@H](C)O1	i	60.1!	nt
N#CC(C(=O)C(F)(F)F)c1nc2ccccc2s1 (centres undefined)	i	44	nt
O=C1NC(=NC2CCCC2)SC1=Cc1cc([N+](=O)[O-])ccc1N1CCCC1	i	i	nt
O=C(C=Cc1ccccc1OC(F)F)c1ccc(F)cc1	i	i	43.0
O=C1C2C3C=CC(CC3)C2C(=O)N1/N=C\c1cc([N+](=O)[O-])c(O)cc1O (centres undefined)	i	i	66
CC1(C(=O)NS(=O)(=O)Cc2ccccc2C(F)(F)F)CCN1C(=O)Cc1ccsc1 (centres undefined)	i	i	nt
N#Cc1cn(OCc2ccccc2)c(=O)[nH]c1=O	i	i	nt
Cc1cccc(Oc2cnn(-c3cccc(Cl)c3)c(=O)c2Nc2cccc(C(=O)NC3CC3)c2)c1	i	i	i
Oc1cc(O)c2c(c1)O[C@H](c1ccc(O)c(O)c1)[C@@H](O)C2	i	i	i
COc1ccc(-c2csc(NC(=O)CCl)n2)c(O)c1	i	i	59.9
COC(=O)c1cnc(/C=C/c2cc(C)c(O)c(C)c2)s1	46.4	i	nt
COc1ccc(-c2csc(NC(=O)CN3CC(C)CC(C)C3)n2)c(OC)c1 (centres undefined)	i	i	nt
Brc1ccc(-c2csc(NNC3=NCCCCC3)n2)cc1	i	i	nt
SMILES	NPYLR7 agonist	hcGAS inh	mcGAS inh
COc1cc(C=C(C#N)S(=O)(=O)c2cc(Br)ccc2Br)ccc1O	170	i	nt
CCOc1cccc2cc(C(N)=O)c(=Nc3ccc(Cl)cc3)oc12	i	i	i
CN1CCc2c(sc(NC(=O)CN3C(=O)c4ccccc4C3=O)c2-c2nc3ccccc3s2)C1	i	i	i
COCCN1CCC(CN2CCN(c3cc(=O)[nH]c(N)n3)CC2)CC1	i	i	i
CC(=O)Nc1sc2c(c1-c1nc3ccccc3s1)CCN(C(C)C)C2	i	78.1	103.9
CC(=O)C1=NN(c2ccccc2)C2C(=O)N(c3ccc(Br)cc3)C(=O)C12 (centres undefined)	i	i	i
O=C1c2ccccc2C(=O)c2c(O)c(O)cc(O)c21	i	i	i
Oc1cc(O)c2c(c1)O[C@H](c1cc(O)c(O)c(O)c1)[C@H](O)C2	nt	79	i
Cc1ccnc(SCc2cc(=O)c(OC(=O)Cc3ccc(Cl)cc3)co2)n1	i	i	i
CCc1nnc(-c2cccc(OCc3cccnc3)c2)o1	i	i	nt

Screens as filed in PubChem BioAssay.
